Screens deposited in PubChem BioAssay by National Center for Advancing Translational Sciences (NCATS).
Hits are enriched below; roughly 2.4% of the tested compounds scored in any of these assays.
Apoferritin bind: binds horse apoferritin like a general anesthetic | P02791 | actives 0.074% (n = 350,000) | Potency, µM (series often up to 77.5 µM), for the others: at the highest dose activity change, negative = displacement, hits mostly inhibitors | apoferritin/1-aminoanthracene competitive binding, fluorescence; further: on the % scale 0 is the no-effect control and ±100 the full control effect; nearly all actives have a fitted effect of over 20% in size
Target sequence (P02791 2-175 limits assumed): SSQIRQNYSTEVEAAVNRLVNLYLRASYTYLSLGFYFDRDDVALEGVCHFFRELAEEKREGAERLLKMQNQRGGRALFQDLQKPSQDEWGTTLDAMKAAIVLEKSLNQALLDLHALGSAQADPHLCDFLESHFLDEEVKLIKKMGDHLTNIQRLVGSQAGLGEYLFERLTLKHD
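10 uM apoferritin + 50% sat. 1-AMA, PBS; cpd 10 min RT; Ex380/Em535 endpoint; normalized to free probe vs complex; 4-param Hill fit; propofol titration as pos. ctrl.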
ATXN2 expr inh: reduces ATXN2 reporter expression in HEK-293 cells; HEK-293 ATXN2-luciferase reporter, luminescence, 24 h; actives 0.72% (n = 360,000); AID 1745845; Potency, µM (top dose mostly 57 µM), without a hit: top-dose activity change, negative = inhibition, usual class: inhibitors; further: on the % scale 0 is the no-effect control and ±100 the full control effect; nearly all actives have a fitted effect of over 55% in size
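qHTS (up to 57 uM final) was run with 24 h compound exposure of reporter cells at 37 °C. Each well was multiplexed: SteadyGlo luminescence measured ATXN2-luciferase expression after a fluorogenic Gly-Phe-AFC viability readout (25 uM final).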
HepG2 viability: HepG2 cytotoxicity, counter-screen for TGF-b inhibitors; HepG2 CAGA-GFP viability, ATP luminescence, 18 h; Potency, µM (titrated, usually from 46.1 µM), for inactives: at the highest dose activity change, negative = cytotoxicity, most hits filed as cytotoxic; AID 588856; actives 0.76% (n = 410,000)
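CellTiter-Glo luminescence gave cytotoxicity after 18 hours at 37 degrees C. The cells were HepG2 CAGA-GFP in 1% FBS DMEM, stimulated with 500 pg/mL TGF-beta after compound addition. %Activity was normalised to no-cell wells (complete cell-killing) and DMSO (no toxicity), and curves were fitted and classified.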
ATXN viability: viability counter-screen for ATXN expression inhibitors. AID 651635. S2 cells (HEK-293 line with an ATXN2-luciferase reporter) viability, CellTiter-Fluor protease fluorescence, 24 h. actives 0.49% (n = 400,000). Potency, µM (highest dose often 56.7 µM), actives largely listed as cytotoxic; further: nearly all actives have a fitted effect of over 40% in size
TGFb inhibitor: inhibitors of TGF-b signaling | HepG2 CAGA-GFP TGF-b/SMAD3 reporter, GFP fluorescence, 18 h; TGF-beta stimulated, 500 pg/mL final | Potency, µM (top dose mostly 46.1 µM), inactives show top-dose activity, negative = inhibition, hits mostly inhibitors | actives 1.2% (n = 410,000) | AID 588855; further: on the % scale 0 is the no-effect control and ±100 the full control effect; nearly all actives have a fitted effect of over 65% in size
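HEPG2 CAGA-GFP cells (1000/well, DMEM with 1% FBS) were pre-incubated 2 h at 37 degrees C, given compound by pin tool, then stimulated with TGF-beta at 500 pg/mL final for 18 h before per-cell GFP fluorescence imaging.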
* marks the source's active call; other numbers are inactive results; i = inactive; ? = inconclusive; · = no result shown; [ ] = dose if it differs, or a comment. The call rests on the fitted dose curve; in most records, active means well fitted curve in the direction sought with a large enough effect; inconclusive means small, poorly fitted or top-dose-only effect, or another doubt; inactive means no such curve, though single readings can be large; an effect the other way counts as inactive or inconclusive. Potency means the concentration at half of the fitted maximal effect.

SMILES | Apoferritin bind | ATXN2 expr inh | HepG2 viability | ATXN viability | TGFb inhibitor
CO[C@H]1COC(=O)C/C=C\[C@H](C)[C@@H](OC)COC(=O)[C@@H](C)NC(=O)C/C=C\[C@@H]1C | -9.8%[15.3 µM] | · | · | · | ·
CN(CCO)c1cc(Sc2nc3ccccc3s2)c2nonc2c1[N+](=O)[O-] | -22.9% | 10µM* | -99.2% | 14.1µM* | ?
CCCCCCCCCCS(=O)(=O)N/N=C/c1ccccc1OC | -23.9% | -18.5% | -105.8% | i | ?
O=C(N/N=C/c1ccc(O)cc1)c1[nH]c2ccc(Br)cc2c1-c1ccccc1 | -1.1% | -22.3% | -43.7% | i | 11.2µM*
CN(C1=C(N2CCOCC2)C(=O)c2ccccc2C1=O)c1ccccc1 | -12.7% | 0.0% | -1.5% | ? | 10µM*
CCc1c(C)sc(NC(=O)c2cc(-c3cc(OC)ccc3OC)on2)c1C#N | -11.8% | 14.1µM* | 1.6% | · | 1.5%
CSc1nnc(NC(=O)c2nc(S(=O)(=O)Cc3cccc(C)c3)ncc2Cl)s1 | ? | 28.2µM* | -76.2% | 22.4µM* | ?
CCC=CC[C@H]1C(=O)CC[C@@H]1CC(=O)OC | · | -1.3% | · | · | ·
Nc1c(N(CCC2=CCCCC2)C(=O)COc2ccc(F)cc2Cl)c(=O)[nH]c(=O)n1Cc1ccccc1 | · | 11.2µM* | 3.55µM* | · | 3.16µM*
CC(C)(C)OC(=O)C[C@@H]1C/C=C\C[C@@H](CC(=O)N(CCO)Cc2ccccc2)C(=O)N[C@@H](c2ccccc2)COC1=O | · | -16.8% | -6.5% | i | 14.6%
CCCCC(CC)CNC(=O)CCCc1nnc2n(CCC)c(=O)c3sccc3n12 (stereo not given) | ? | -37.3% | -21.7% | 17.8µM* | ?
O=[N+]([O-])c1ccc(O/N=[N+](\[O-])N2CCN(c3ncccn3)CC2)c([N+](=O)[O-])c1 | · | · | -91.4% | · | 10µM*
CCOC(=O)c1ccccc1NC(=O)CSc1nc2ncccc2o1 | -9.3% | 7.7% | 2µM* | i | -1.3%
O=C(Cc1ccc(OCCCCc2ccccc2)cc1)NO | · | · | -18.0% | · | 4.4%
CC(C)(C)n1nc(-c2ccc(F)cc2)c2c(N)ncnc21 | 4.9% | 0.8% | 10.0% | i | ?
CN(CCOCCOc1ccc2ccccc2c1)Cc1ccccc1 | -9.2% | -11.4% | -36.0% | i | ?
COc1cc(/C=N/NC(N)=S)ccc1OCc1ccc(C)cc1 | -22.2% | · | -7.4% | i | 17.8µM*
Cc1ccc(NC(=O)Cc2coc3ccc(C(C)C)cc23)c(C)c1 | -5.2% | -9.6% | -42.9% | i | ?
Cc1cccc(-c2nc(SCC(=O)Nc3ccc4c(c3)OCO4)c(-c3ccccc3)[nH]2)c1 | 10.9% | ? | -22.3% | ? | 12.6µM*
COc1cc(CNCCc2ccc(S(N)(=O)=O)cc2)ccc1OCc1ccc(Cl)cc1 | ? | 17.8µM* | -108.5% | 22.4µM* | ?
CCc1cc(C(=O)NCCN2Cc3ccccc3OC(c3ccsc3)C2)n(C)n1 (stereo not given) | · | · | · | i | ·
O=C(Nc1nnc(SCc2ccc(F)cc2)s1)c1cccnc1Cl | -19.7% | 4.5% | -0.1% | i | -6.0%
Cc1sc2c(c1C)c(=O)n(-c1ccc(Cl)cc1)c(=O)n2Cc1cc(=O)n2cc(Br)ccc2n1 | -6.2% | -4.5% | -0.4% | i | 0.0%
COc1ccc(OCc2cc(=O)c3ccc4c(c3o2)C=CC(C)(C)O4)cc1OC | · | -3.9% | -22.9% | ? | ?
COc1ccc(N2C(=O)[C@@H]3C[C@H]2CN3Cc2cccn2-c2ccccn2)cc1Cl | · | · | · | i | ·
SMILES | Apoferritin bind | ATXN2 expr inh | HepG2 viability | ATXN viability | TGFb inhibitor
C[n+]1ccc(/C=C/c2ccc(F)cc2)c2ccccc21 | · | · | -41.6% | · | -2.5%
COc1ccc(CCNC(c2ccc(F)cc2)c2nnc(-c3ccccc3Cl)o2)cc1OC (stereo not given) | -12.3% | -32.9% | -19.8% | ? | 17.8µM*
COC(=O)NC(c1cccs1)C(C(C)=O)C(=O)OC (stereo not given) | 1.4%[15.3 µM] | · | · | · | ·
N#Cc1nc(COc2ccc(-c3ccccc3)cc2)oc1NCCCN1CCOCC1 | 1.3% | 31.6µM* | -42.5% | ? | 7.4%
Cc1cc(-n2c(SCC(=O)NCCC3=CCCCC3)nc3n[nH]c(C)c3c2=N)ccc1Cl | ? | · | -79.2% | ? | ?
COc1ccc(-c2cc3nc(CCl)[nH]c(=O)c3s2)cc1 | 0.0% | 12.6µM* | 22.4µM* | i | ?
Cc1ccc(C(=O)NCCN2C3=NC[C@H](C)N3C[C@H]2Cc2ccc(O)cc2)cc1Br | -4.0% | ? | 0.5% | i | 1.7%
CCOc1ccc(-c2nc3c(c(SCC(=O)N4CCCCC4)n2)Cc2cccc(OC)c2O3)cc1 | -7.3% | -4.7% | 1.6% | i | -4.6%
CC[C@]12c3[nH]c4cc(-c5ccco5)ccc4c3CCN1C(=O)[C@@H](CC(=O)NCc1ccco1)C[C@@H]2C(=O)N1CCN(C(=O)C2CC2)CC1 | · | -2.4% | 1.7% | i | -1.5%
CC(=O)c1ccccc1-c1csc2ncnc(Sc3nnnn3C)c12 | · | ? | -2.1% | ? | ?
COc1ccccc1N1C(=O)C=C(Sc2nc(C)cc(C)n2)C1=O | 2.1% | -28.3% | 11.2µM* | i | 11.2µM*
CCCCCCN(C(=O)CCl)c1ccccc1 | 246.5% | · | -114.6% | ? | 22.4µM*
COc1ccc2[nH]c3c(=O)n(/N=C/[C@H]4C(C)C=C(C)CC4C)c(=O)[nH]c3c2c1 (stereo not given in full) | -3.0% | ? | 7.08µM* | 12.6µM* | 5.01µM*
